Source: PubChem BioAssay AID1159580 (chemical genetic matrix, 2015)
Among all 5,500 compounds or so, about 2,000 (36%) were called active. About 18% were inconclusive and are not listed. Rule as the data show it: active = normalized growth mostly below about 0.91 (no sharp cut-off); inconclusive = no clear call, values can overlap the other calls; inactive = mostly above about 0.92. Some of the results follow.

Assay: chemical genetic growth profiling, strain panel (AID 1159580);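 also: tested at 20 µM; growth read once vehicle control cultures reached saturation at 30 °C; 1 = growth at the plate median or of vehicle wells; lower values mean less growth of the strain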
Details: growth OD

Measured: normalized growth

Cc1cc(=O)oc2c(O)c(O)ccc12
inactive: S. cerevisiae deletion strains, locus YJR043C, strain POL32, hits give low values 1 | S. cerevisiae deletion strains, locus YJR066W, strain TOR1, hits give low values 0.94 | S. cerevisiae deletion strains, locus YJR075W, strain HOC1, hits give low values 1.02 | S. cerevisiae deletion strains, locus YKL009W, strain mrt4, hits give low values 0.979 | S. cerevisiae deletion strains, locus YKL068W, hits give low values 1 | S. cerevisiae deletion strains, locus YKL085W, strain MDH1 (second series), hits give low values 0.99 | S. cerevisiae deletion strains, locus YKL085W, strain MDH1, hits give low values 0.99 | S. cerevisiae deletion strains, locus YKL160W, strain elf1, hits give low values 0.992 | S. cerevisiae deletion strains, locus YKR001C, strain vps1, hits give low values 0.99 | S. cerevisiae deletion strains, locus YKR026C, strain gcn3, hits give low values 0.963 | S. cerevisiae deletion strains, locus YKR091W, strain srl3, hits give low values 0.974 | S. cerevisiae deletion strains, locus YLL001W, strain dnm1, hits give low values 0.956 | S. cerevisiae deletion strains, locus YLL026W, hits give low values 0.975 | S. cerevisiae deletion strains, locus YLL041C, strain sdh2, hits give low values 0.993 | S. cerevisiae deletion strains, locus YLR027C, strain aat2, hits give low values 0.968 | S. cerevisiae deletion strains, locus YLR039C, strain RIC1, hits give low values 0.953 | S. cerevisiae deletion strains, locus YLR058C, strain SHM2, hits give low values 1.02 | S. cerevisiae deletion strains, locus YLR102C, strain apc9, hits give low values 1.01 | S. cerevisiae deletion strains, locus YLR113W, strain HOG1, hits give low values 0.981 | S. cerevisiae deletion strains, locus YLR221C, strain rsa3, hits give low values 0.995 | S. cerevisiae deletion strains, locus YLR258W, strain gsy2, hits give low values 0.986 | S. cerevisiae deletion strains, locus YLR262C, strain YPT6 (second series), hits give low values 0.93 | S. cerevisiae deletion strains, locus YLR262C, strain YPT6, hits give low values 0.923 | S. cerevisiae deletion strains, locus YLR268W, strain sec22, hits give low values 0.992 | S. cerevisiae deletion strains, locus YLR320W, strain mms22, hits give low values 0.993 | S. cerevisiae deletion strains, locus YLR330W, strain CHS5, hits give low values 1.02 | S. cerevisiae deletion strains, locus YLR342W, strain FKS1 (second series), hits give low values 0.996 | S. cerevisiae deletion strains, locus YLR342W, strain FKS1, hits give low values 0.971 | S. cerevisiae deletion strains, locus YLR357W, strain rsc2, hits give low values 0.952 | S. cerevisiae deletion strains, locus YLR370C, strain arc18, hits give low values 0.958 | S. cerevisiae deletion strains, locus YLR371W, strain rom2, hits give low values 1 | S. cerevisiae deletion strains, locus YLR384C, strain iki3, hits give low values 0.954 | S. cerevisiae deletion strains, locus YLR418C, strain cdc73, hits give low values 1.03 | S. cerevisiae deletion strains, locus YML016C, strain PPZ1, hits give low values 1.01 | S. cerevisiae deletion strains, locus YML032C, strain rad52, hits give low values 0.997 | S. cerevisiae deletion strains, locus YML120C, strain ndi1, hits give low values 0.974 | S. cerevisiae deletion strains, locus YML124C, strain tub3, hits give low values 1 | S. cerevisiae deletion strains, locus YMR058W, strain fet3, hits give low values 0.964 | S. cerevisiae deletion strains, locus YMR078C, strain ctf18, hits give low values 0.976 | S. cerevisiae deletion strains, locus YMR125W, strain sto1, hits give low values 0.944 | S. cerevisiae deletion strains, locus YMR129W, hits give low values 0.976 | S. cerevisiae deletion strains, locus YMR205C, strain PFK2, hits give low values 0.96 | S. cerevisiae deletion strains, locus YMR223W, strain ubp8, hits give low values 1.02 | S. cerevisiae deletion strains, locus YMR231W, strain pep5, hits give low values 0.967 | S. cerevisiae deletion strains, locus YMR263W, strain SAP30, hits give low values 1 | S. cerevisiae deletion strains, locus YMR307W, strain GAS1, hits give low values 0.965 | S. cerevisiae deletion strains, locus YNL067W, strain RPL9B, hits give low values 1.01 | S. cerevisiae deletion strains, locus YNL071W, strain lat1, hits give low values 0.983 | S. cerevisiae deletion strains, locus YNL153C, strain GIM3, hits give low values 1 | S. cerevisiae deletion strains, locus YNL183C, strain NPR1, hits give low values 0.931 | S. cerevisiae deletion strains, locus YNL209W, strain ssb2, hits give low values 0.977 | S. cerevisiae deletion strains, locus YNL233W, strain BNI4, hits give low values 1.01 | S. cerevisiae deletion strains, locus YNL248C, strain rpa49, hits give low values 1.01 | S. cerevisiae deletion strains, locus YNL250W, strain rad50, hits give low values 0.991 | S. cerevisiae deletion strains, locus YNL271C, strain bni1, hits give low values 1.01 | S. cerevisiae deletion strains, locus YNL298W, strain CLA4, hits give low values 0.991 | S. cerevisiae deletion strains, locus YNL307C, strain MCK1, hits give low values 1.03 | S. cerevisiae deletion strains, locus YNL322C, strain KRE1 (second series), hits give low values 0.968 | S. cerevisiae deletion strains, locus YNR049C, strain mso1, hits give low values 0.959 | S. cerevisiae deletion strains, locus YNR052C, strain pop2, hits give low values 0.984 | S. cerevisiae deletion strains, locus YOL006C, strain TOP1, hits give low values 1.14 | S. cerevisiae deletion strains, locus YOL012C, strain htz1 0.856 | S. cerevisiae deletion strains, locus YOL147C, strain pex11, hits give low values 1.01 | S. cerevisiae deletion strains, locus YOR001W, strain rrp6, hits give low values 0.988 | S. cerevisiae deletion strains, locus YOR061W, strain CKA2, hits give low values 0.999 | S. cerevisiae deletion strains, locus YOR069W, strain VPS5, hits give low values 1.01 | S. cerevisiae deletion strains, locus YOR070C, strain gyp1, hits give low values 0.975 | S. cerevisiae deletion strains, locus YOR080W, strain dia2, hits give low values 0.984 | S. cerevisiae deletion strains, locus YOR083W, strain WHI5, hits give low values 1 | S. cerevisiae deletion strains, locus YOR106W, strain vam3, hits give low values 0.926 | S. cerevisiae deletion strains, locus YOR136W, strain idh2, hits give low values 1.01 | S. cerevisiae deletion strains, locus YOR144C, strain elg1, hits give low values 0.993 | S. cerevisiae deletion strains, locus YOR184W, strain ser1, hits give low values 1.01 | S. cerevisiae deletion strains, locus YOR231W, strain MKK1, hits give low values 0.983 | S. cerevisiae deletion strains, locus YOR265W, strain rbl2, hits give low values 0.991 | S. cerevisiae deletion strains, locus YOR270C, strain vph1, hits give low values 0.864 | S. cerevisiae deletion strains, locus YOR290C, strain snf2, hits give low values 0.962 | S. cerevisiae deletion strains, locus YOR316C, strain cot1, hits give low values 1 | S. cerevisiae deletion strains, locus YPL051W, strain arl3, hits give low values 0.995 | S. cerevisiae deletion strains, locus YPL078C, strain atp4, hits give low values 0.981 | S. cerevisiae deletion strains, locus YPL106C, strain sse1, hits give low values 0.906 | S. cerevisiae deletion strains, locus YPL240C, strain hsp82, hits give low values 0.999 | S. cerevisiae deletion strains, locus YPL256C, strain CLN2, hits give low values 0.971 | S. cerevisiae deletion strains, locus YPR119W, strain clb2, hits give low values 0.985 | S. cerevisiae deletion strains, locus YPR141C, strain kar3, hits give low values 1 | S. cerevisiae deletion strains, locus YPR163C, strain tif3, hits give low values 0.99 | S. cerevisiae deletion strains, locus YPR167C, strain met16, hits give low values 1.02 | S. cerevisiae deletion strains, strain wtn01, hits give low values 0.997 | S. cerevisiae strains, strain wild type, hits give low values 1
